# JMJD2A Tudor inh = inhibitors of human JMJD2A Tudor domain; hit rate 4.4% among 390,000; O75164; AlphaScreen JMJD2A-Tudor / H3K4me3 peptide binding; Potency, µM (top dose mostly 114 µM), for the others: top-dose activity change, negative = inhibition, usual class: inhibitors; also: potency is read from the fitted curve at half-maximal effect; % is scaled to controls: 0 for no effect and ±100 for the full control effect; nearly all actives have a fitted effect of over 50% in size
# CtBP-E1A blk = CtBP/E1A binding inhibition. hit rate 0.49% among 340,000. AlphaScreen GST-E1A/His-CtBP binding, 1536-well; active compounds read low. activity change, % (test concentration not listed); in the data active = activity change below about -65%; inconclusive = mostly about -30% to -63%; also: % is scaled to controls: 0 for no effect and ±100 for the full control effect
#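 Homogeneous bead-based format: GST-tagged E1A captured on glutathione donor beads, His-tagged CtBP on nickel acceptor beads; compounds precede bead addition by 2 h at 37 °C.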
# G9a block = G9a (human) methyltransferase inhibition; Potency, µM (top dose mostly 102 µM), inactives show top-dose activity, negative = inhibition, actives largely listed as inhibitors; Q96KQ7; hit rate 8.8% among 350,000; AID 504332; G9a H3K9 monomethylation, AlphaScreen, 2 h; also: potency is read from the fitted curve at half-maximal effect; % is scaled to controls: 0 for no effect and ±100 for the full control effect; nearly all actives have a fitted effect of over 75% in size
#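 G9a (20 nM) was preincubated 15 min with compound, then reacted 2 h at room temperature with 500 nM biotin-H3K9 peptide and 20 µM SAM. Monomethyl-H3K9 detected by AlphaScreen using anti-H3K9me1 antibody.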
# BAZ2B inh = BAZ2B (human) inhibition; AlphaScreen BAZ2B-H3K14Ac peptide displacement; Q9UIF8; hit rate 4.4% among 360,000; Potency, µM (titrated, usually from 114 µM), for the others: at the highest dose activity change, negative = inhibition, actives largely listed as inhibitors; AID 504333; also: potency is read from the fitted curve at half-maximal effect; % is scaled to controls: 0 for no effect and ±100 for the full control effect; nearly all actives have a fitted effect of over 60% in size
# Target sequence (Q9UIF8 whole entry, looked up): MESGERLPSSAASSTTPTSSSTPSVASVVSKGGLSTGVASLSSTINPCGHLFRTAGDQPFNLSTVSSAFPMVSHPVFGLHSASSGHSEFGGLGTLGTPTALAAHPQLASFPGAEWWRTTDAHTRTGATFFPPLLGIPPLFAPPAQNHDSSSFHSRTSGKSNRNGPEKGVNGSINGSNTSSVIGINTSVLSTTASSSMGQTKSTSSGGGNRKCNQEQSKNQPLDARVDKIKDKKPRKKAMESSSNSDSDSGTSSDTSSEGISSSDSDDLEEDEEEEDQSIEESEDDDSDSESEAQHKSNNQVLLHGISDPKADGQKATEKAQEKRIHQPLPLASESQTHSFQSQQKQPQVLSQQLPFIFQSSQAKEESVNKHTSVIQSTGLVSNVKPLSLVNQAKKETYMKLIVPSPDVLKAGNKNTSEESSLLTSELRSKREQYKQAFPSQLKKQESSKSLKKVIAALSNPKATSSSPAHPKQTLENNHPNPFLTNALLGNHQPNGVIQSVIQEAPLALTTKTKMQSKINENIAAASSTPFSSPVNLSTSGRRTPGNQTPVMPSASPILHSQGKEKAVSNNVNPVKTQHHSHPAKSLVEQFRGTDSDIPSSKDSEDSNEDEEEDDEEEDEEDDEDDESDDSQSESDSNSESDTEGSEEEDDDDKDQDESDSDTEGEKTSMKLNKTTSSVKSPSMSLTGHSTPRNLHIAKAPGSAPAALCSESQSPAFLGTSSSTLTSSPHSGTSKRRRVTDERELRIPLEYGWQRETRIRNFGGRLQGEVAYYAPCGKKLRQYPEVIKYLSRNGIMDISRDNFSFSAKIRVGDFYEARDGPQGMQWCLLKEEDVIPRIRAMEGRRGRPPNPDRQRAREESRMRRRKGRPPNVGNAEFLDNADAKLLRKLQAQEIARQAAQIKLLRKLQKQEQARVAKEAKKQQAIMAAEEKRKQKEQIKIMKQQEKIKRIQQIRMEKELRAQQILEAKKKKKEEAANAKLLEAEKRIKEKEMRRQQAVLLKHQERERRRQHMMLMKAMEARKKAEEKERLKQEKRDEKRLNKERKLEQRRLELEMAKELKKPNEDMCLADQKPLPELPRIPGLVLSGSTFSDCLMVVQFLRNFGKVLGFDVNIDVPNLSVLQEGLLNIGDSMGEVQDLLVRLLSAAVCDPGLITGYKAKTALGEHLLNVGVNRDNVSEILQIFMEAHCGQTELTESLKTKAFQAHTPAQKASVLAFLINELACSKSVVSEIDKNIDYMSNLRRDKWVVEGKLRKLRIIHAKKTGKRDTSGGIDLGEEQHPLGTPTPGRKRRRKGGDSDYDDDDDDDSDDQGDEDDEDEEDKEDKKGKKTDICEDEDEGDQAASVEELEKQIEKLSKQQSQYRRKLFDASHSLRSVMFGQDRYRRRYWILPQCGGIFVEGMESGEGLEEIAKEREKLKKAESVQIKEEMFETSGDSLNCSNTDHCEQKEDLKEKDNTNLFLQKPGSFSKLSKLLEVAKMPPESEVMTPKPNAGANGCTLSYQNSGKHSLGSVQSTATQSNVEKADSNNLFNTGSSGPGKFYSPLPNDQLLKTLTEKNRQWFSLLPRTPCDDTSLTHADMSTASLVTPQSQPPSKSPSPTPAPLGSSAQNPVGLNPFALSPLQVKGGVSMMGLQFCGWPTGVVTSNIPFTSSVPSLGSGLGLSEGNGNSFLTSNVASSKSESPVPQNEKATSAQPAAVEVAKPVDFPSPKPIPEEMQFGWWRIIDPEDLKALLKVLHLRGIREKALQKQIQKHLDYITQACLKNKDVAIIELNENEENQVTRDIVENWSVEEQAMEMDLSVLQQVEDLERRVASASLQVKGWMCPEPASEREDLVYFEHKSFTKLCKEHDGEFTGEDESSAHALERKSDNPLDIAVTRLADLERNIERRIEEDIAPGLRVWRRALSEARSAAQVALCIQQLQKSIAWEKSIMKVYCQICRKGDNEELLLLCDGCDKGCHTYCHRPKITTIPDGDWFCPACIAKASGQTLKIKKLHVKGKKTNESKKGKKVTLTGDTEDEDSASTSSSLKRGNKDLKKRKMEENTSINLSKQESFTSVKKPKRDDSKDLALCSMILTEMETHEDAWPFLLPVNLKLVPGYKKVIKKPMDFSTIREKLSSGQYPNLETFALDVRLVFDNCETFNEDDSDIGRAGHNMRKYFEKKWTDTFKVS
#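 AlphaScreen luminescence quantifies BAZ2B engagement of H3K14Ac peptide; the protein and biotinylated peptide are both at 50 nM final, buffer PBS pH 7.4 with 0.01% Tween-20, all steps at room temperature.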
# Six1-Eya2 inh = blocks human Six1 binding to Eya2; activity change, % (concentration not given with the values); AID 651725; Q15475+O00167; hit rate 0.56% among 360,000; AlphaScreen GST-Six1/His-Eya2 binding, biochemical; active compounds read low; in the data active = activity change below about -65%; inconclusive = mostly about -30% to -63%; also: % is scaled to controls: 0 for no effect and ±100 for the full control effect
#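 GST-Six1 + His-Eya2 (5X stock: 250/500 nM); Tris pH 8.0, 300 mM NaCl, 0.05% BSA, 0.02% Tween 20; GSH donor/Ni acceptor beads; 1 h 37 °C dark; AlphaScreen readout.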
# HP1b binding inh = blocks HP1-beta chromodomain binding to methylated histone tails. Potency, µM (top dose mostly 114 µM), inactives show at the top dose activity change, negative = inhibition, hits mostly inhibitors. AID 540317. AlphaScreen HP1-beta / biotin-H3K9me3 peptide binding. hit rate 0.56% among 390,000. P83916; also: potency is read from the fitted curve at half-maximal effect; nearly all actives have a fitted effect of over 70% in size
#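 AlphaScreen: HP1-beta (50 nM) preformed 30 min with biotin-H3(1-18)K9me3 peptide (50 nM) in PBS pH 7.4, 0.01% Tween-20. Compound added for 30 min at RT, then streptavidin donor/nickel chelate acceptor beads (10 ug/mL) for 30 min.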
# The depositor's hits bear a star; ? = inconclusive; · = not tested or not shown; ! = not active in a repeat; [ ] = remark or other dose. Only some compounds are listed: those with a hit (about 10% of all), similar ones and a draw of the others. Unless noted, calls follow the shape of the dose curve; as a rule, active = well fitted inhibition curve with a large enough effect; inconclusive = small, poorly fitted or top-dose-only effect; inactive = no such curve, though single readings can be large or run the other way.
SMILES,JMJD2A Tudor inh,CtBP-E1A blk,G9a block,BAZ2B inh,Six1-Eya2 inh,HP1b binding inh
C[C@]12CC[C@@H]3[C@@H](CCC4=CC(=O)CC[C@@H]43)[C@@H]1CC[C@@H]2OC(=O)CCc1ccccc1,·,·,29%[59 µM],·,·,·
C[C@@H]1Cc2c(Cl)cc(C(=O)N[C@@H](Cc3ccccc3)C(=O)O)c(O)c2C(=O)O1,·,·,3%[59 µM],·,·,·
C=CCN1CC[C@]23c4c5ccc(O)c4O[C@H]2C(=O)CC[C@@]3(O)[C@H]1C5,-26%,7,40µM*!,35%,1,20%
CCOC(=O)C1CCN(/C=C2/C(=O)NC(=S)N(c3ccccc3F)C2=O)CC1,1%,·,·,-10%,-2,13%
O=c1[nH]c(=S)n(-c2ccccc2)c(O)c1/C=N/N1CCCCC1c1cccnc1 (stereo not drawn),-11%,4,8.9µM*,?,-3,40%
COc1ccc(C2N(c3cc(C)on3)C(=O)C3CCCN32)cc1 (stereo not drawn),?,2,35µM*,-28%,-3,-2%
CCOc1cc(/C=C(\C#N)C(=O)NCC2CCCO2)ccc1OCC(N)=O (stereo not drawn),-24%,-16,50µM*,-11%,-7,-16%
NCC1O[C@@H](O[C@H]2C(O)C(O[C@@H]3C(O[C@H]4OC(CO)C(O)C(O)C4N)C(N)CC(N)[C@H]3O)O[C@@H]2CO)C(N)C(O)C1O (stereo partly drawn),·,·,-8%[2.33 µM],·,·,·
CC1CCN(CC(=O)c2ccc3c(c2)OCCO3)CC1,5µM*,7,4.5µM*,·,3,?
Cc1cccc(-n2nc(C)c(C(=O)N3CCN(c4ccccc4)CC3)c2-n2cccc2)c1,?,·,-35%[59 µM],?,·,-5%
O=C(Oc1ccccc1)N(c1ccccc1)c1ccccc1,-17%,-3,·,46%,4,-17%
COC12C(COC(N)=O)C3=C(C(=O)C(C)=C(N)C3=O)N1CC1C2N1C (stereo not drawn),?,-1,50µM*,-33%,-7,31%
CCc1ccc(N2C(=O)NC(=O)/C(=C/c3cccn3CCOc3ccc(C)cc3)C2=O)cc1,-4%,2,22%[59 µM],?,-5,36%
CCCCCCCCCCCCCCCC[n+]1ccccc1,-9%,24,-35%[2.33 µM],·,34,65%
Cc1cc(N2C(=O)C3CCCN3C2c2cccc(Cl)c2)no1 (stereo not drawn),-35%,4,-14%[59 µM],9%,-2,29%
S=C=NCc1ccccc1,·,·,-34%[2.33 µM],·,·,·
O=c1[nH]c(=S)n(-c2cccc(Cl)c2)c(O)c1/C=N/N1CCOCC1,-20%,·,?,-24%,-2,46%
O=Cc1ccc(O)c(O)c1,22µM*,-2,?,56µM*,5,28%
Cc1cccc(C(O)(C(=O)NNC(=O)CN2CCN(C)CC2)c2cccc(C)c2)c1,-9%,-7,71µM*,-3%,6,11%
O=C(Nc1ccc2nc(SCC(=O)N3CCCc4ccccc43)sc2c1)c1ccccc1F,-11%,·,5%[59 µM],-14%,·,44%
Clc1ccc(N2CCN(Cc3ccccc3Cl)CC2)cc1,4.5µM*,0,25µM*,?,0,?
COc1cccc(N2C(=O)NC(=O)C3(Cc4cc(C)ccc4N(C)C3)C2=O)c1 (stereo not drawn),?,7,2.8µM*,5%,0,42%
COc1ccc(C2NCc3ccccc3-n3cccc32)cc1 (stereo not drawn),?,-12,71µM*,?,?,-15%
C=CCN1CCC23c4c5ccc(O)c4OC2/C(=N/N=C2\CCC4(O)C6Cc7ccc(O)c8c7C4(CCN6CC=C)C2O8)CCC3(O)C1C5 (stereo not drawn),·,·,25µM*,·,·,·
N#Cc1ccc(NC(=O)CN2C(=O)NC3(CCCC3)C2=O)cc1Cl,2%,0,-9%,6%,0,30%
SMILES,JMJD2A Tudor inh,CtBP-E1A blk,G9a block,BAZ2B inh,Six1-Eya2 inh,HP1b binding inh
O=S1(=O)N(Cc2ccccc2Cl)CCCN1Cc1ccccc1Cl,84%,·,109%[59 µM],76%,·,95%
Cc1cccc(-n2c(/C=C/c3c[nH]c4ccccc34)nc3ccccc3c2=O)c1,-6%,·,-2%[59 µM],0%,·,33%
Cc1ccc(-n2c(O)c(/C=N/NC(=O)c3ccncc3)c(=O)[nH]c2=O)cc1C,56µM*,4,?,50µM*,-27,51%
Cc1ccc(/C=C2\C(=O)NC(=S)N(c3ccccc3F)C2=O)s1,71µM*,16,?,50µM*,-1,?
Oc1c(Br)cc(Br)cc1CN1CCN(Cc2ccccc2)CC1,20µM*,-26,45µM*,79µM*,?,-9%
O=C1NC(=O)N(CCc2ccc(F)cc2)C(=O)/C1=C/c1cccs1,56µM*,6,3.2µM*,-33%,6,-4%
O=C1OC(c2ccc([N+](=O)[O-])cc2)=N/C1=C/N1CC2CC(C1)c1cccc(=O)n1C2 (stereo not drawn),1%,-25,79µM*,-23%,-7,17%
C=C(C)Cn1c(-c2cccc([N+](=O)[O-])c2)n[nH]c1=S,8.9µM*,3,13µM*,-16%,-10,11%
CN[C@@H](C)[C@H]1CC[C@@H](N)[C@@H](O[C@@H]2[C@@H](O)[C@@H](O[C@H]3OC[C@@](C)(O)[C@@H](NC)[C@@H]3O)[C@H](N)C[C@@H]2N)O1 (tested in a mixture with another compound),·,·,31%[21.5 µM],·,·,·
COc1ccccc1N1CCN(Cc2ccccc2F)CC1,6.3µM*,11,-44%[2.33 µM],45µM*,-3,?
CN1C(=O)N(C)C(=O)C2(Cc3cc([N+](=O)[O-])ccc3N(C)C2)C1=O,-1%,-8,0%,-6%,-2,30%
CC1=C/C(=N\NC(=S)NCCc2ccccc2)CC(C)(C)C1,50µM*,?,40µM*,?,-24,-11%
O=C(C1c2ccccc2C(=O)N2CCc3ccccc3C12)N1CCC2(CC1)OCCO2 (stereo not drawn),-11%,-2,-30%,-27%,2,23%
COc1cc(Cn2c(=O)oc3ccc(C)cc32)ccc1OC(C)C,-1%[57.1 µM],6,13%[59 µM],22%,1,90%
CCOc1ccccc1N1C(=O)CC(=O)NC1=O,-5%,·,79µM*,?,11,6%[57 µM]
O=C(N/N=C/c1c(O)n(-c2cccc3ccccc23)c(=O)[nH]c1=O)c1ccncc1,50µM*,?,6%,79µM*,?,34%
COc1ccc(/C=C2\C(=O)NC(=O)N(Cc3ccccc3)C2=O)c(OC)c1OC,-14%,·,·,-16%,-1,17%
CN1C(=O)NC(=O)[C@]2(Cc3ccccc3N3CCN(c4ccccc4)CC32)C1=O (stereo partly drawn),-33%,-26,3.2µM*,-28%,-28,11%
CCCCCCC(=O)OC1CC(C)(C)NC(C)(C)C1,·,·,2%[59 µM],·,·,·
O=C(NC1CCCCCC1)c1ccc[nH]c1=S,5µM*,2,2.5µM*,-4%,0,?

# Bioassay records: PubChem, National Center for Advancing Translational Sciences (NCATS)
